# The campaign covered roughly 69,000 compounds. About 1,000 (1.4%) showed an effect of 50% or more. Only a selection was taken, and strong results are over-represented in it overall.
# Test system: Leishmania donovani
# Test: Leishmania intramacrophage assay
# Assay type: functional, organism-based
# Set-up: scale not given: in the data most compounds retested in dose-response had high values
smiles,measurement,setting,value
Cc1sc2nc(CCN)nc(N(C)CCCC3CCCO3)c2c1C (configuration not stated),Percent Effect,"30.3 µM, […]",63.54%
CCN(CCN(C)C)c1nc(CCN)nc2sc(C)c(C)c12,Percent Effect,"30.3 µM, […]",54.95%
Cc1sc2nc(CCN)nc(N(CCN(C)C)CC3CCCO3)c2c1C (configuration not stated),Percent Effect,"30.3 µM, […]",38.72%
CCCSc1nn(CCN(C)C)c2nc3sc(C)c(CC)c3c(=O)n12,Percent Effect,"30.3 µM, […]",45.45%
COCCN(CC1CC1)c1nc(CCN)nc2sc(C)c(C)c12,Percent Effect,"30.3 µM, […]",77.93%
Cc1nn(C2CCS(=O)(=O)C2)c(O)c1Cc1ccccc1 (configuration not stated),Percent Effect,"30.3 µM, […]",20.59%
Cc1csc(CN(CC2CCCO2)C(=O)c2ccc(C)nc2C)n1 (configuration not stated),Percent Effect,"30.3 µM, […]",-39.1%
Cc1cc(=O)n(C)cc1NC(=O)Cc1cccc(Cl)c1,Percent Effect,"30.3 µM, […]",-5.155%
CCOCC1CN(CC2CC2)Cc2nn(CC3CC3)cc21.O=C(O)C(F)(F)F (configuration not stated),Percent Effect,"30.3 µM, […]",-3.875%
CNC(=O)c1ccc(C2CN(C(=O)c3cnn(C)c3)CCO2)nc1 (configuration not stated),Percent Effect,"30.3 µM, […]",4.595%
CN(C)CCO[C@@H]1CC[C@H]2[C@H]1OCCN2C(=O)COc1ccccc1.O=C(O)C(F)(F)F,Percent Effect,"30 µM, 30.03 µM",28.35%
NS(=O)(=O)c1ccc(N2CCN(CCCc3cn[nH]c3)CC2)cc1,Percent Effect,"30.3 µM, […]",-5.312%
COc1ccc(S(=O)(=O)N2CCC[C@@H]3CN(C(=O)C4CC4)C[C@@H]32)cc1F,Percent Effect,"30.3 µM, […]",-21.4%
COc1cc(C(C)=O)ccc1OCCNCc1ccco1.Cl,Percent Effect,"30.3 µM, […]",31.62%
COc1cc(CNCc2ccco2)ccc1OCCO.Cl,Percent Effect,"30.3 µM, […]",36%
CCCc1ccc(OCCNCc2ccco2)c(OC)c1.Cl,Percent Effect,"30.3 µM, […]",65.86%
Cc1noc(CN(Cc2cccc(C#N)c2)Cc2ccco2)n1,Percent Effect,"30.3 µM, […]",-9.737%
O=C(c1cnccn1)N1CCN2C[C@H](OCC3CC3)C[C@H]2C1,Percent Effect,"30.3 µM, […]",-6.525%
Cc1cc(Cc2ccccc2F)cc(C2CCCNC2)n1 (configuration not stated),Percent Effect,"30.3 µM, […]",9.469%
Cc1cccc(Cc2cc(C)nc(C3CCCNC3)c2)c1 (configuration not stated),Percent Effect,"30.3 µM, […]",59.44%
Cc1cc(Cc2ccc(F)cc2)cc(C2CCCNC2)n1 (configuration not stated),Percent Effect,"30.3 µM, […]",22.51%
Cc1cc(Cc2ccccc2)cc(C2CCCNC2)n1 (configuration not stated),Percent Effect,"30.3 µM, […]",19.14%
Cc1cc(Cc2cccc(C(F)(F)F)c2)cc(C2CCCNC2)n1 (configuration not stated),Percent Effect,"30.3 µM, […]",91.42%
Cc1cc(Cc2ccccc2C)cc(C2CCCNC2)n1 (configuration not stated),Percent Effect,"30.3 µM, […]",39.73%
CC(O)CCN(C)C(=O)Nc1ccc(Br)cc1 (configuration not stated),Percent Effect,"30.3 µM, […]",-0.06572%
Cc1ccc(CNC(=O)CN2CCCC(Cn3cncn3)C2)cc1 (configuration not stated),Percent Effect,30 µM,15.14%
Nc1nc(N2CCCCCC2)ncc1C(=O)NCc1ccc(F)c(Cl)c1,Percent Effect,"30.3 µM, […]",1.039%
CC(CO)CSc1ncnc2[nH]ncc12 (configuration not stated),Percent Effect,"30.3 µM, […]",-17.01%
O=C(O)C(F)(F)F.O=C(O)C(F)(F)F.O=C1COC2(CCN(Cc3cccnc3)CC2)CN1,Percent Effect,"30.3 µM, […]",22.41%
CC(C)Nc1nc2c(c(NC3CC3)n1)CCN(C(=O)C1CCOC1)CC2 (configuration not stated),Percent Effect,"30.3 µM, […]",26.08%
Cc1nc2c(c(NC(C)C)n1)CCN(C1CCOCC1)CC2.O=C(O)C(F)(F)F,Percent Effect,"30.3 µM, […]",14.91%
CC(C)Nc1nc2c(c(NC3CC3)n1)CCN(C1CCOCC1)CC2,Percent Effect,"30.3 µM, […]",70.3%
CC(C)N(CCO)C(=O)C1CCC(=O)N(CCc2cccc(F)c2)C1 (configuration not stated),Percent Effect,"30.3 µM, […]",21.22%
OCC1(Cc2ccc(Cl)cc2)CCN(Cc2cccnc2)CC1,Percent Effect,"30.3 µM, […]",13.26%
Cc1n[nH]c(C)c1NC(=O)Nc1cccnc1N1CCCC1,Percent Effect,"30.3 µM, […]",-22.16%
CSc1ccc2cc(CN(C)CCO)c(=O)[nH]c2c1,Percent Effect,"30.3 µM, […]",10.15%
CNCc1cn(C2CCN(CCC(C)c3ccccc3)CC2)nn1 (configuration not stated),Percent Effect,"30.3 µM, […]",69.72%
COCc1cn(C2CCN(CCC(C)c3ccccc3)CC2)nn1 (configuration not stated),Percent Effect,"30.3 µM, […]",15.55%
CC(CCN1CCC(n2cc(CCO)nn2)CC1)c1ccccc1 (configuration not stated),Percent Effect,"30.3 µM, […]",17.91%
Cc1noc(C)c1CCCNC(=O)C1CCCN(C(=O)C2CC2)C1 (configuration not stated),Percent Effect,"30.3 µM, […]",17.01%
CCSc1cc(C(=O)NCc2ccccc2O)ccn1,Percent Effect,"30 µM, 30.03 µM",52.62%
CCSc1cc(C(=O)NCc2ccc(C(=O)NC)cc2)ccn1,Percent Effect,"30.3 µM, […]",-0.2287%
CCSc1cc(C(=O)NCCNC(=O)Cc2ccccc2)ccn1,Percent Effect,"30.3 µM, […]",42.53%
CNCC(=O)N[C@H]1CN(c2nc(C)c3c(n2)CCCC3)C[C@@H]1C1CC1,Percent Effect,"30.3 µM, […]",61.72%
CNc1nc(N2C[C@H](NC(=O)CCOC)[C@@H](C3CC3)C2)nc2c1CCC2,Percent Effect,"30.3 µM, […]",20.37%
COCCC(=O)N[C@H]1CN(c2nc(C)c3c(n2)CCCC3)C[C@@H]1C1CC1,Percent Effect,"30.3 µM, […]",-3.355%
Cc1ccc(CN(C)C(=O)c2cnsn2)cc1,Percent Effect,"30.3 µM, […]",19.42%
CCn1nc(CC(C)C)cc1C(=O)N1CC(c2ccncc2)C1,Percent Effect,"30.3 µM, […]",24.78%
CCC(C(=O)NCc1nc(C)cc(C(F)(F)F)n1)n1cccn1 (configuration not stated),Percent Effect,"30.3 µM, […]",13.87%
CCOCC(=O)NCCc1nc(C)cc(C(F)(F)F)n1,Percent Effect,"30.3 µM, […]",-29.08%
CCC(C(=O)NCCc1nc(C)cc(C(F)(F)F)n1)n1cccn1 (configuration not stated),Percent Effect,"30.3 µM, […]",69.8%
O=C(CC1NC(N2CCc3ccccc3C2)=NC1=O)Nc1ccccc1 (configuration not stated),Percent Effect,"30.3 µM, […]",4.892%
